Inhibition data for 20 compounds are collected here from ChEMBL document CHEMBL1961873, “Compounds: GSK PKIS; Assays: Nanosyn kinase panel” (2012).

As usually defined, the inhibition is the relative decrease from the control value, in per cent.

The target of assay [1] is Tyrosine-protein kinase receptor UFO (Homo sapiens) (UniProt P30530). The note with it: at 1 µM.
Assay [2] concerns the target Tyrosine-protein kinase Blk (Homo sapiens) (UniProt P51451). The settings on record: at 0.1 µM.
The target is the same in assay [3]. The note with it: at 1 µM.
Assay [4] concerns the target T1, Cytoplasmic tyrosine-protein kinase BMX (Homo sapiens) (UniProt P51813).
T1 sequence (whole entry): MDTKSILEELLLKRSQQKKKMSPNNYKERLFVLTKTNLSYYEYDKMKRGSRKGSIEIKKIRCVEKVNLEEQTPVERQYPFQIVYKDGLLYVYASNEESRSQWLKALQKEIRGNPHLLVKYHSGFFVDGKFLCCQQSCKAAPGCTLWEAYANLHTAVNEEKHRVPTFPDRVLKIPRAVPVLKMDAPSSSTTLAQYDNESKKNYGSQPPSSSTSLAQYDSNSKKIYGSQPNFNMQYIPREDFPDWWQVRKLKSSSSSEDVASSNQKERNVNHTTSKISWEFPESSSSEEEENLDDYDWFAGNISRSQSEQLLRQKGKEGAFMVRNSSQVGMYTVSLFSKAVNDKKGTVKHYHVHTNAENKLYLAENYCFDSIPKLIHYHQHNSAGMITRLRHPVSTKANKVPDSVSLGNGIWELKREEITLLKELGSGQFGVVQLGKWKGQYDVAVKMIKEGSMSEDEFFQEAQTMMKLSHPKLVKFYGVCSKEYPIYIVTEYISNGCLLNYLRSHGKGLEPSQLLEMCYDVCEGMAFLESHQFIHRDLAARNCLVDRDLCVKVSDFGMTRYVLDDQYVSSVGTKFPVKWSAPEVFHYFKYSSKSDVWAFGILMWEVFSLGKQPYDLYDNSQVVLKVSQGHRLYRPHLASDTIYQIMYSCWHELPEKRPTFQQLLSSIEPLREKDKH
The note with it: at 0.1 µM.

Assay [5] concerns the target T1, Cytoplasmic tyrosine-protein kinase BMX (Homo sapiens). The settings on record: at 1 µM.
In assay [6] the target is Protein-tyrosine kinase 6 (Homo sapiens) (UniProt Q13882). The note with it: at 0.1 µM.
Chain of Protein-tyrosine kinase 6 (Homo sapiens) (Q13882 whole entry, looked up): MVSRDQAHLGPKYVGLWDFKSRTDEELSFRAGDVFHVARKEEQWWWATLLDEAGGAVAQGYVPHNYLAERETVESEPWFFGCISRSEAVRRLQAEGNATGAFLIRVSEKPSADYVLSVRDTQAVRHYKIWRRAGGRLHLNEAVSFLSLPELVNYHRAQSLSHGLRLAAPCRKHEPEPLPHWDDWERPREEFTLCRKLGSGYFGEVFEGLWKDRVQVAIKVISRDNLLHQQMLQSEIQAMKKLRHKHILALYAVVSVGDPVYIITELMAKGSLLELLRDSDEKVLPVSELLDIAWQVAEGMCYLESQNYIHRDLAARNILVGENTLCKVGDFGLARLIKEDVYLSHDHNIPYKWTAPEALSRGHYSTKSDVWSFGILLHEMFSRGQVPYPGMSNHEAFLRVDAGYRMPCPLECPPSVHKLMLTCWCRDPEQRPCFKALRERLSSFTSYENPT
Assay [7] shares this target. The settings on record: at 1 µM.
The target of assay [8] is Tyrosine-protein kinase BTK (Homo sapiens) (UniProt Q06187). The settings on record: at 0.1 µM.
Chain of Tyrosine-protein kinase BTK (Homo sapiens) (Q06187 whole entry): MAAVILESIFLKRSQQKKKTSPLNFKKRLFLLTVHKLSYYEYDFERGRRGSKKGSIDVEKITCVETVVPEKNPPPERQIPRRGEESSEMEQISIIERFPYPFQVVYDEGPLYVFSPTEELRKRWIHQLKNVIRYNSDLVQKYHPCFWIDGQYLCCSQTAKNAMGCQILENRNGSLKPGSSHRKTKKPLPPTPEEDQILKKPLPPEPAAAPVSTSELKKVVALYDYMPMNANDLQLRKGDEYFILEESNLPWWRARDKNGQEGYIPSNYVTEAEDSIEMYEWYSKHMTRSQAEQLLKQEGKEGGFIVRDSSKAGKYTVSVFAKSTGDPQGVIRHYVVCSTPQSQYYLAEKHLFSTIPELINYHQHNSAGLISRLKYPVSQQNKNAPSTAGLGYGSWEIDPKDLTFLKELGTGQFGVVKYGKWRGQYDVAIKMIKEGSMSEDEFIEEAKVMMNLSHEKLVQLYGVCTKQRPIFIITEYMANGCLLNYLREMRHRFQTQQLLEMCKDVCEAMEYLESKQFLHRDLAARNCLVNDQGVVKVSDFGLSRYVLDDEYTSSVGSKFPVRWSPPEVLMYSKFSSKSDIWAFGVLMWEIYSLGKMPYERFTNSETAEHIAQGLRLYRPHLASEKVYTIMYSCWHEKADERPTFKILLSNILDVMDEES
Assay [9] shares this target. The settings on record: at 1 µM.
The target in assay [10] is Tyrosine-protein kinase CSK (Homo sapiens) (UniProt P41240). The note with it: at 0.1 µM.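 Also: value given is the averaged percent inhibition of CSK kinase activity, from the GSK PKIS kinase inhibitor set screening panel.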
Chain of Tyrosine-protein kinase CSK (Homo sapiens) (P41240 2-450 limits assumed): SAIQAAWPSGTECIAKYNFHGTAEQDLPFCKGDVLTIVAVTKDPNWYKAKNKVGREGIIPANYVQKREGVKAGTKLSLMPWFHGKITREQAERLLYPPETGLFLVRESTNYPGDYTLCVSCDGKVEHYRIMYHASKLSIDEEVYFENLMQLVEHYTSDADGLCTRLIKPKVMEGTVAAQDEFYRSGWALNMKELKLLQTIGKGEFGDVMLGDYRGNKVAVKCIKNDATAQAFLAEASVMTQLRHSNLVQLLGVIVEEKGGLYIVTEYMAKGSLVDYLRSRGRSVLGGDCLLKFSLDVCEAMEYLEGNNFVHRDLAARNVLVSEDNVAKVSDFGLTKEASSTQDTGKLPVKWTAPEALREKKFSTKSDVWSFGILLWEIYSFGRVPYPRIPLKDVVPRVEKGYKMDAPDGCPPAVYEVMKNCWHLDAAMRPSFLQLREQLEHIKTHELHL

Chain of Tyrosine-protein kinase receptor UFO (Homo sapiens) (P30530 whole entry): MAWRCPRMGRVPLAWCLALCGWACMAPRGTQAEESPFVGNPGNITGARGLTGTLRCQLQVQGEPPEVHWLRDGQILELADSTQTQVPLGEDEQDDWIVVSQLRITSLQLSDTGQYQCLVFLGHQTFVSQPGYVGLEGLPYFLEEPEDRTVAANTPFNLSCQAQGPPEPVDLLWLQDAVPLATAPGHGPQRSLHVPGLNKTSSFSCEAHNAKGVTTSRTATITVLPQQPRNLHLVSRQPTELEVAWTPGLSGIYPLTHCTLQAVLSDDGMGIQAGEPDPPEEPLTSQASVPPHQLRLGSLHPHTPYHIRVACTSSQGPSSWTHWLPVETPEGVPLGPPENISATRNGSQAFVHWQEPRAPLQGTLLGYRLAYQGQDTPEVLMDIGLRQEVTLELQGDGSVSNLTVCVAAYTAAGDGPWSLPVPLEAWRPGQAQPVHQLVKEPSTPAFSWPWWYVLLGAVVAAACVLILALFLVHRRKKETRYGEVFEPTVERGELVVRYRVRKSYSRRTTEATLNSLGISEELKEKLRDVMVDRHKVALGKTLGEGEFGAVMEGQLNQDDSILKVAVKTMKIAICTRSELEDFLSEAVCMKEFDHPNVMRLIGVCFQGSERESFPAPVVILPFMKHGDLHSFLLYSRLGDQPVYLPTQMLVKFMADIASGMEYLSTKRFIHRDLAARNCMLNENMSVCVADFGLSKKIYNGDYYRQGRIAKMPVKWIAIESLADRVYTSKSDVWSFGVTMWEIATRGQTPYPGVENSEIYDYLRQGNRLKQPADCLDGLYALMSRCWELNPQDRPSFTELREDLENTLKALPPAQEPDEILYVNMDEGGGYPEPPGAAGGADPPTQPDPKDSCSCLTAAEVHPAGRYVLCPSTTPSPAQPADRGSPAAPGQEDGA
Chain of Tyrosine-protein kinase Blk (Homo sapiens) (P51451 2-505 limits assumed): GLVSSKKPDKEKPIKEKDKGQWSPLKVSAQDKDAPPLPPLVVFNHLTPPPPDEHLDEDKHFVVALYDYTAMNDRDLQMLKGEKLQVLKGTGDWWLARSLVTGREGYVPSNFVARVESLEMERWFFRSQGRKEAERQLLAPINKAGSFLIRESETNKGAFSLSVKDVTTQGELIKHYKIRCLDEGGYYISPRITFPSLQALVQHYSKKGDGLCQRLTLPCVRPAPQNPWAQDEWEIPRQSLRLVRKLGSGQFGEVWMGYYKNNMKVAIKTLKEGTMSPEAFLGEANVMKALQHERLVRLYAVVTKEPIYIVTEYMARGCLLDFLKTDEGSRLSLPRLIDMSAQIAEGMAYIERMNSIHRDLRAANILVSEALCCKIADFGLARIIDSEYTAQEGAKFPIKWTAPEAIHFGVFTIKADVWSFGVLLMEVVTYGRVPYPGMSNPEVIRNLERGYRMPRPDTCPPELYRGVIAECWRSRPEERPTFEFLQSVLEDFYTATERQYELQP

As for `COc1ccc2ncnc(Nc3ccc(OCc4ccccc4)cc3)c2c1`, the inhibition was -5.04% in [1]; 2.17% in [2]; 6.3% in [3]; 2.68% in [4]; 2.81% in assay [5]; 0.54% in [6]. Moreover, the inhibition in assay [7] was 9.39%; in assay [8] it was -0.01%; in [9], 1.33%; in assay [10], 2.5%.
Consider `[O-][S+]1CCN(Cc2ccc(-c3ccc4ncnc(Nc5ccc(OCc6ccccc6)c(Cl)c5)c4c3)o2)CC1`, for which the inhibition in assay [1] was 0.46%; in [2], -0.34%; in assay [3], 6.7%; in assay [4], 0.31%; in assay [5] it was 2.05%; in assay [6], 0.38%. The inhibition in assay [7] is 11%; in assay [8] it was -1.44%; in assay [9], -0.83%; in [10], -0.03%.
For `CCOc1nccc2c1nc(-c1nonc1N)n2CC`, the inhibition in assay [1] was -0.05%; in assay [2], 3.42%; in assay [3] it was 2.55%; in assay [4], 1.6%; in assay [5], 1.81%; in assay [6] it was 0.8%. For the same compound, the inhibition in [7] was 2.85%; in [8], 1.49%; in assay [9], 2.44%; in assay [10] it was 3.08%.
Regarding `COc1cc(Nc2nccc(-c3cnn4ncccc34)n2)cc(OC)c1`, the inhibition in [1] turned out to be 20.7%; in assay [2], 2%; in [3] it was 24.8%; in [4], 7.04%; in [5], 31.3%; in assay [6], 0.23%. Besides, the inhibition is 17.6% in assay [7], 1.94% in assay [8], 11.3% in [9] and 2.91% in assay [10].
Turning to `COc1cc2ncnc(Nc3ccc4c(cnn4Cc4ccccc4)c3)c2cc1OC`, the inhibition in [1] was -3.18%; in assay [2], 13.9%; in [3], 60.8%; in assay [4] it was 3.73%; in assay [5], 23.4%; in assay [6], 13.1%. Further, the inhibition in assay [7] amounted to 53.2%; in assay [8] it was 4.09%; in assay [9] it was 29.1%; in [10] it was 11.1%.
With `CN(C)c1cc2c(Nc3ccc4c(cnn4Cc4ccccc4)c3)ncnc2cn1`, the inhibition in [1] is -3.44%; in assay [2], 3.2%; in assay [3], 22.6%; in assay [4], 3.53%; in [5], 20.8%; in assay [6], 5.3%. Moreover, the inhibition in assay [7] is 29.2%; in assay [8] it was 1.09%; in assay [9], 9.11%; in [10], 6.06%.
Regarding `CN(C)CCCn1c(-c2nonc2N)nc2cnccc21`, the inhibition in [1] is -8.31%; in [2], 1.44%; in assay [3] it was 3.44%; in assay [4] it was 3.45%; in assay [5], 3.08%; in [6], 0.2%. For the same compound, the inhibition in [7] was 3.36%; in [8], 0.72%; in [9], 0.12%; in [10] it was 1.79%.
In the case of `O=C(Nc1ccc(Oc2ccc3[nH]c(NC(=O)c4ccco4)nc3c2)cc1)Nc1cc(C(F)(F)F)ccc1F`, the inhibition is 60.5% in assay [1]; -3.12% in [2]; 1.7% in [3]; -2.09% in [4]; 1.74% in [5]; 1.76% in assay [6]. Besides, the inhibition in [7] was 3.78%; in assay [8] it was -3.7%; in [9], -3.03%; in [10], 2.94%.
As to `NS(=O)(=O)c1ccc(Nc2cc(-c3cccc(O)c3)n[nH]2)cc1`, the inhibition in assay [1] was -5.6%; in assay [2], 3.31%; in [3], 6.67%; in assay [4] it was -0.08%; in assay [5], 4.72%; in assay [6], 4.78%. The inhibition in assay [7] was 6.34%; in [8], -0.39%; in assay [9], 0.41%; in assay [10] it was 4.63%.
Turning to `O=S(=O)(CCOCc1ccc(-c2ccc3ncnc(Nc4ccc(OCc5cccc(F)c5)c(Cl)c4)c3c2)o1)c1ccccc1`, the inhibition in [1] was 1.46%; in assay [2] it was -1.07%; in [3], 1.68%; in assay [4] it was -0.56%; in assay [5], 1.08%; in [6], 0.18%. Moreover, the inhibition was 1.77% in assay [7], -1.67% in assay [8], -1.3% in assay [9] and 1.76% in [10].
Take `Oc1cccc(-c2nc(-c3ccccc3)[nH]c2-c2ccncc2)c1`: the inhibition in [1] is -0.19%; in assay [2], 2.99%; in assay [3], 8.82%; in [4], 7.29%; in assay [5], 8.97%; in assay [6], 13%. Further, the inhibition in [7] came to 55.4%; in assay [8] it was 2.03%; in assay [9], 2.36%; in assay [10] it was 6.74%.
`FC(F)(F)c1ccc(-c2nn3ncccc3c2-c2ccnc(Nc3ccc4c(c3)OCCO4)n2)cc1`: the inhibition is 7.56% in [1]; 3.74% in assay [2]; 15.7% in assay [3]; 2.61% in [4]; 0.4% in assay [5]; -0.58% in assay [6]. Further, the inhibition is 12% in assay [7], 0.26% in assay [8], 7.22% in assay [9] and -0.13% in [10].
As for `CC(C)c1ccc2c(c1)NC(=O)/C2=N/Nc1ccc(S(N)(=O)=O)cc1`, the inhibition was found to be 0.13% in assay [1]; 1.27% in assay [2]; 14% in assay [3]; 0.14% in [4]; 6.03% in [5]; 0.98% in [6]. Moreover, the inhibition in assay [7] was 1.26%; in [8], -0.25%; in assay [9], 0.07%; in assay [10] it was -1.01%.
Turning to `Cc1cc(O)cc(C)c1/C=C/c1cncc(C(=O)N(C)C)c1`, the inhibition is 3.27% in assay [1]; 2.94% in assay [2]; 3.78% in [3]; -2.2% in assay [4]; 5.69% in assay [5]; 2.85% in assay [6]. In addition, the inhibition in assay [7] amounted to 6.32%; in [8], 1.28%; in assay [9], 1.08%; in [10], 4.08%.
`COC(=O)c1ccc2c(c1)C(=Cc1cc(Br)c(O)c(Br)c1)C(=O)N2`: the inhibition in assay [1] is -4.28%; in assay [2], 3.19%; in [3] it was 11.6%; in assay [4], 3.04%; in assay [5], 7.64%; in assay [6], 2.4%. Further, the inhibition in [7] is 6.95%; in assay [8], -1.29%; in [9] it was 0.81%; in assay [10], -0.27%.
On to `NC(=O)c1cccc(Nc2nccc(Nc3cccc(F)c3)n2)c1`, for which the inhibition in assay [1] was -2.93%; in assay [2], 0.38%; in assay [3] it was 13.8%; in assay [4] it was 4.88%; in assay [5], 37.9%; in assay [6] it was 4.3%. In addition, the inhibition in assay [7] was found to be 36.2%; in assay [8] it was 0.63%; in assay [9], 7.3%; in assay [10], 0.49%.
For `Cc1cc(Cl)cc2c1NC(=O)C2=NNc1ccc(S(N)(=O)=O)cc1`, the inhibition in [1] is -2.47%; in assay [2], 1.98%; in [3] it was 1.63%; in assay [4] it was 3.4%; in [5], 2.55%; in [6], -0.72%. Further, the inhibition in assay [7] was 1.77%; in [8], 2.48%; in [9], 0.33%; in assay [10] it was -0.78%.
For `NC(=O)c1sc(-n2cnc3ccccc32)cc1OCc1ccccc1Br`, the inhibition is -4.14% in assay [1]; 2.16% in [2]; 3.7% in [3]; 3.03% in [4]; 4.96% in assay [5]; 1.74% in assay [6]. Moreover, the inhibition was 7.25% in [7], -0.65% in assay [8], -0.19% in assay [9] and 1.13% in [10].
For the compound `NS(=O)(=O)c1cccc(-c2cc3ccncc3cc2OCc2ccccc2)c1`, the inhibition in assay [1] was -7.14%; in assay [2] it was 2.09%; in assay [3] it was 6.09%; in assay [4], -0.13%; in assay [5] it was 4.21%; in assay [6] it was 4.43%. The inhibition in [7] is 4.64%; in assay [8] it was -0.27%; in [9], 0.84%; in assay [10] it was 5.62%.
As to `Cc1nc(-c2ccccc2)n2nc(NCCCN3CCOCC3)ncc12`, the inhibition in [1] is -0.92%; in assay [2], 2.04%; in assay [3] it was 4.14%; in assay [4], 3.56%; in [5] it was 5.57%; in [6], -2.39%. Besides, the inhibition in [7] was 2.23%; in assay [8] it was 0.19%; in assay [9] it was 0.66%; in assay [10], -0.24%.
